# Test: probe aNog binding to arrayed compounds – biochemical, biotinylated probe, 635/667 nm fluorescence, primary screen (AID 1115);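 note: probe is biotinylated aNog protein used at 0.15 µg/mL for 1 h at 4 C; z-score combines 667 nm fluorescence of each spot with its signal to noise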
# Conditions: small-molecule microarray, higher = more signal
row,Structure (SMILES),composite z-score
1,COC(=O)C(CC#Cc1ccc2c(c1)[C@]1(C(=O)N2)[C@H](c2ccc(O)cc2)N2[C@H](c3ccccc3)[C@H](c3ccccc3)OC(=O)[C@H]2[C@@H]1C(N)=O)C(=O)OC,-0.263
2,O=C1C2C=CC(C(O)c3ccc(Br)cc3)N(Nc3ccccc3)C2C(=O)N1c1ccccc1 (centres undefined),1.26
3,O=C(O)[C@@]1(Cc2ccccc2)COC(c2ccc(OCCCO)cc2)=N1,0.0254
4,COC(=O)c1ccc(OC)c(/C=C\CC(CCc2ccccc2)OC(=O)c2ccncc2)c1 (centres undefined),-0.385
5,COC(=O)[C@@]1(Cc2ccc(OC)cc2)[C@H]2c3cc(C(=O)N4CCCC4)n(CCc4ccc(O)c(OC)c4)c3C[C@H]2CN1C(=O)c1ccccc1,1.03
6,C[N+](C)(C)CCCC[C@@H]1NC(=O)[C@H]2C[C@@H](C(=O)NCCCCCCN)[C@@H](c3cccc(OCCO)c3)N2C1=O,2.31
7,COC(=O)[C@]1(Cc2ccccc2N=[N+]=[N-])N=C(c2ccc(OCCCO)cc2)O[C@@H]1c1ccccc1,0.534
8,CC(C)N1C(=O)c2ccccc2[C@](C)(C(=O)O)[C@@H]1c1ccc(CO)cc1,0.338
9,COc1ccc(C(=O)Nc2ccc3c(c2)[C@]2(O[C@@H](CCO)[C@H]([Si](C)(C)c4ccc(OC)cc4)[C@H]2C)C(=O)N3Cc2ccccc2)cc1,-0.295

# Source: PubChem BioAssay
